From the supplement of paper PMC6555819

Experiments:
Experiment in all cases: PBM binding z-score (relative to random genomic background probes); higher = stronger binding; sequences stand for … in GC…GCGATTGACAGCGTAGAATGAAGG
[1] = test system: FXR:RXRa (NR concentration 270 nM, RXRa partner concentration 90 nM)
How it was run: (§1)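 Probes were double-stranded and carried 34-nt variable regions with direct-repeat seeds, single-nucleotide variants, half-site ablations and random human genomic background sequences, printed on custom Agilent 4×180K protein-binding microarrays. Arrays were incubated 1 h with ligand-free nuclear receptor dimers in PBS pH 7.4, 2% milk, 0.02% Triton X-100, 1 mM DTT, 0.2 mg/mL BSA and 0.4 mg/ml salmon testes DNA. Antibodies against each partner (one per run) detected binding, and scanned fluorescence was regression-normalized. Binding z-scores use the random background probes as reference.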

[2] = test system: LXRa:RXRa (NR concentration 270 nM, RXRa partner concentration 90 nM)
How it was run: as §1

[3] = test system: LXRa homodimer (NR concentration 270 nM)
How it was run: as §1

[4] = test system: LXRb:RXRa (NR concentration 270 nM, RXRa partner concentration 90 nM)
How it was run: as §1

[5] = test system: LXRb homodimer (NR concentration 270 nM)
How it was run: as §1

[6] = test system: PPARa:RXRa (NR concentration 270 nM, RXRa partner concentration 90 nM)
How it was run: as §1

[7] = test system: PPARg:RXRa (NR concentration 180 nM, RXRa partner concentration 90 nM)
How it was run: as §1

[8] = test system: PPARg:RXRa 270nM:90nM, anti-RXR (NR concentration 270 nM, RXRa partner concentration 90 nM)
How it was run: as §1

[9] = test system: PPARg:RXRa 30nM:10nM, anti-RXR (NR concentration 30 nM, RXRa partner concentration 10 nM)
How it was run: as §1

[10] = test system: PPARg:RXRa 90nM:30nM, anti-RXR (NR concentration 90 nM, RXRa partner concentration 30 nM)
How it was run: as §1

[11] = test system: PPARg:RXRa DBDmut IVT, anti-RXR (DBD mutation: RXRa K156A/R161A, NR concentration 270 nM, RXRa partner concentration 90 nM)
How it was run: as §1

[12] = test system: PPARg:RXRa IVT, anti-PPARg (NR concentration 270 nM, RXRa partner concentration 90 nM)
How it was run: as §1

[13] = test system: PPARg DBDmut:RXRa IVT, anti-PPARg (DBD mutation: PPARg1 K132A/R137A, NR concentration 270 nM, RXRa partner concentration 90 nM)
How it was run: as §1

[14] = test system: PPARg DBDmut IVT, anti-PPARg (DBD mutation: PPARg1 K132A/R137A, NR concentration 270 nM)
How it was run: as §1

[15] = test system: PPARg homodimer (NR concentration 180 nM)
How it was run: as §1

[16] = test system: PXR:RXRa (NR concentration 270 nM, RXRa partner concentration 90 nM)
How it was run: as §1

[17] = test system: PXR homodimer (NR concentration 270 nM)
How it was run: as §1

[18] = test system: RARa:RXR (NR concentration 270 nM, RXRa partner concentration 90 nM)
How it was run: as §1

[19] = test system: RARa homodimer (NR concentration 270 nM)
How it was run: as §1

[20] = test system: RARb:RXRa (NR concentration 270 nM, RXRa partner concentration 90 nM)
How it was run: as §1

Sequence	PBM binding z-score [1]	PBM binding z-score [2]	PBM binding z-score [3]	PBM binding z-score [4]	PBM binding z-score [5]	PBM binding z-score [6]	PBM binding z-score [7]	PBM binding z-score [8]	PBM binding z-score [9]	PBM binding z-score [10]	PBM binding z-score [11]	PBM binding z-score [12]	PBM binding z-score [13]	PBM binding z-score [14]	PBM binding z-score [15]	PBM binding z-score [16]	PBM binding z-score [17]	PBM binding z-score [18]	PBM binding z-score [19]	PBM binding z-score [20]
TCGAGTAGGTTACCAATGGGGAATTCAGCTTTCT	0.0745	0.417	-0.56	0.355	-0.737	0.977	0.304	1.2	0.963	1.18	3.57	2.58	-0.097	-0.739	-0.227	-0.148	-1.08	0.0848	-1.2	0.621
ATCGAAAGGTCGAGAGGTGAGTATACAGAAAGGC	4.46	3.02	-0.0292	2.63	0.274	4.33	3.42	3.44	1.69	2.47	-0.201	1.82	0.777	0.861	2.03	2.69	-0.031	3.73	0.105	3.88
GCTCGGAGGACAAGGTCGGAGCTTTGTCCGTAGA	-0.163	-0.153	-0.91	-0.475	-1.14	0.143	-1.09	-0.163	-1.12	-0.578	-1.06	-0.138	-1.21	-1.93	-0.925	-0.155	-0.823	0.146	-1.12	1.59
